# Test results from the supplement of paper PMC8728848.
# The full list was thinned out, with the strongest signals kept by preference.
# B1: Apa (Mycobacterium tuberculosis), Rv1860 (protein)
# chain: MHQVDPNLTRRKGRLAALAIAAMASASLVTVAVPATANADPEPAPPVPTTAASPPSTAAAPPAPATPVAPPPPAAANTPNAQPGDPNAAPPPADPNAPPPPVIAPNAPQPVRIDNPVGGFSFALPAGWVESDAAHFDYGSALLSKTTGDPPFPGQPPPVANDTRIVLGRLDQKLYASAEATDSKAAARLGSDMGEFYMPYPGTRINQETVSLDANGVSGSASYYEVKFSDPSKPNGQIWTGVIGSPAANAPDAGPPQRWFVVWLGTANNPVDKGAAKALAESIRPLVAPPPAPAPAPAEPAPAPAPAGEVAPTPTTPTPQRTLPA
# What was measured:
# Test in all cases: glycan array binding signal (z-score within array); higher = stronger binding
# Details in all cases: glycan notation: IUPAC condensed, linker removed
# [1] = target: Fuc(a1-2)Gal(b1-3)GalNAc(a1-3)[Fuc(a1-2)]Gal(b1-4)Glc
# Summary of the method: (§1)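 Glycan array binding is given as a within-array Z-score, which can be read as non-binding when negative. The arrays, 3228 of them, came from the Consortium for Functional Glycomics database and were retained only where the protein sequence was available. Z-scores were averaged across arrays of the same protein sequence at different concentrations or buffers and across linkers.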
# [2] = target: Fuc(a1-2)Gal(b1-3)GalNAc(b1-3)Gal
# Summary of the method: as §1
# Fuc(a1-2)Gal(b1-4)Glc6S = target: Fuc(a1-2)Gal(b1-4)Glc6S
# Summary of the method: as §1
# [3] = target: Fuc(a1-2)Gal6S(b1-3)GlcNAc6S
# Summary of the method: as §1
# [4] = target: Fuc(a1-2)Gal6S(b1-4)Glc6S
# Summary of the method: as §1
# [5] = target: Fuc(a1-2)[Gal(a1-3)]Gal(b1-3)GlcNAc(b1-2)Man(a1-3)[Fuc(a1-2)[Gal(a1-3)]Gal(b1-3)GlcNAc(b1-2)Man(a1-6)]Man(b1-4)GlcNAc(b1-4)[Fuc(a1-6)]GlcNAc
# Summary of the method: as §1
# [6] = target: Fuc(a1-2)[Gal(a1-3)]Gal(b1-4)[Fuc(a1-3)]Glc
# Summary of the method: as §1
# [7] = target: Fuc(a1-2)[Gal(a1-3)]Gal(b1-4)[Fuc(a1-3)]GlcNAc
# Summary of the method: as §1
# [8] = target: Fuc(a1-2)[GalNAc(a1-3)]Gal(b1-3)GalNAc(a1-3)[Fuc(a1-2)]Gal(b1-4)GlcNAc
# Summary of the method: as §1
# [9] = target: Fuc(a1-2)[GalNAc(a1-3)]Gal(b1-3)GalNAc(b1-3)Gal(a1-4)Gal(b1-4)Glc
# Summary of the method: as §1
# [10] = target: Fuc(a1-2)[GalNAc(a1-3)]Gal(b1-4)GlcNAc
# Summary of the method: as §1
# [11] = target: Fuc(a1-3)[Gal(b1-4)]Glc6S
# Summary of the method: as §1
# [12] = target: Fuc(a1-3)[Gal(b1-4)]GlcNAc(b1-3)Gal(b1-4)[Fuc(a1-3)]GlcNAc
# Summary of the method: as §1
# [13] = target: Fuc(a1-3)[Gal(b1-4)]GlcNAc6S
# Summary of the method: as §1
# Fuc(a1-4)GlcNAc = target: Fuc(a1-4)GlcNAc
# Summary of the method: as §1
# Gal(b1-3)GlcNAc(b1-2)Man = target: Gal(b1-3)GlcNAc(b1-2)Man
# Summary of the method: as §1
# [14] = target: Gal(b1-3)GlcNAc(b1-2)Man(a1-3)[Gal(b1-3)GlcNAc(b1-2)Man(a1-6)]Man(b1-4)GlcNAc(b1-4)GlcNAc
# Summary of the method: as §1
# [15] = target: Gal(b1-3)GlcNAc(b1-3)Gal(b1-3)GlcNAc
# Summary of the method: as §1
# Gal(b1-3)GlcNAc6S = target: Gal(b1-3)GlcNAc6S
# Summary of the method: as §1
# [16] = target: Gal(b1-4)GalNAc(b1-3)[Fuc(a1-2)]Gal(b1-4)GlcNAc
# Summary of the method: as §1
# [17] = target: Gal(b1-4)GlcNAc(a1-6)Gal(b1-4)GlcNAc
# Summary of the method: as §1
# [18] = target: Gal(b1-4)GlcNAc(b1-2)Man(a1-3)[Gal(b1-4)GlcNAc(b1-2)Man(a1-6)]Man(b1-4)GlcNAc(b1-4)[Fuc(a1-6)]GlcNAc
# Summary of the method: as §1
# [19] = target: Gal(b1-4)GlcNAc(b1-2)[Gal(b1-4)GlcNAc(b1-4)]Man(a1-3)[GlcNAc(b1-4)][Gal(b1-4)GlcNAc(b1-2)[Gal(b1-4)GlcNAc(b1-6)]Man(a1-6)]Man(b1-4)GlcNAc(b1-4)GlcNAc
# Summary of the method: as §1
# [20] = target: Gal(b1-4)GlcNAc(b1-3)Gal(b1-3)GlcNAc
# Summary of the method: as §1
# [21] = target: Gal(b1-4)GlcNAc(b1-3)Gal(b1-4)GlcNAc
# Summary of the method: as §1
# Gal(b1-4)GlcNAc6P = target: Gal(b1-4)GlcNAc6P
# Summary of the method: as §1
binder,measurement,setting,value
B1,glycan array binding signal (z-score),[1],2.08
same,glycan array binding signal (z-score),[2],4.21
same,glycan array binding signal (z-score),Fuc(a1-2)Gal(b1-4)Glc6S,-0.06
same,glycan array binding signal (z-score),[3],2.87
same,glycan array binding signal (z-score),[4],1.9
same,glycan array binding signal (z-score),[5],0.338
same,glycan array binding signal (z-score),[6],-0.318
same,glycan array binding signal (z-score),[7],0.273
same,glycan array binding signal (z-score),[8],14.3
same,glycan array binding signal (z-score),[9],5.64
same,glycan array binding signal (z-score),[10],-0.327
same,glycan array binding signal (z-score),[11],0.898
same,glycan array binding signal (z-score),[12],0.272
same,glycan array binding signal (z-score),[13],1.94
same,glycan array binding signal (z-score),Fuc(a1-4)GlcNAc,-0.036
same,glycan array binding signal (z-score),Gal(b1-3)GlcNAc(b1-2)Man,2.77
same,glycan array binding signal (z-score),[14],-0.376
same,glycan array binding signal (z-score),[15],-0.31
same,glycan array binding signal (z-score),Gal(b1-3)GlcNAc6S,-0.259
same,glycan array binding signal (z-score),[16],5.04
same,glycan array binding signal (z-score),[17],0.281
same,glycan array binding signal (z-score),[18],-0.333
same,glycan array binding signal (z-score),[19],0.024
same,glycan array binding signal (z-score),[20],-0.238
same,glycan array binding signal (z-score),[21],-0.271
same,glycan array binding signal (z-score),Gal(b1-4)GlcNAc6P,-0.455
